Assay results published in PubChem BioAssay AID1347426 (Functional Genomics Laboratory (NCATS/FGL), 2020).
The campaign covered roughly 31,000 sequences. About 1,400 (4.5%) were called active. Many of the other results were omitted from the sample, so actives are more common in it than they were. Values without a mark were called inactive.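 How the source made its calls: active means median seed-adjusted z-score above 1 or below -1; inactive means the rest.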

Assay: Novel Modifiers of Survival Motor Neuron (SMN) Protein: Gene Identification via Genome-wide siRNA Screen
Settings: HEK293T SMN2-luciferase reporter, siRNA knockdown, 72 h; actives lie on both sides
Text: Spinal muscular atrophy (SMA) is the most common neuromuscular autosomal recessive disorder and one of the leading genetic causes of infant death. SMA results from mutations inducing loss of function or deletion in the survival of motor neuron-1 gene (SMN1), leading to deficiency of the survival motor neuron (SMN) protein. Although a second nearly identical gene, SMN2, is retained in humans, its expression primarily produces an aberrantly spliced isoform that is largely unstable and quickly degraded. We performed a genome-wide RNAi screen using a cell-based reporter assay to identify genes and pathways that modulate SMN protein stability. The screen identified over 200 genes that led to the greatest increase or decrease in luciferase expression.
Using HEK293T cells stably expressing a luciferase reporter that combines the promoter and splicing based cassettes in tandem with the major portion of the native SMN2 cDNA with luciferase, we performed a genome-wide RNAi screen to identify modulators of SMN protein levels. Luciferase is expressed when full-length SMN protein is generated with luminescence signal proportional to SMN protein levels. Our luciferase-based reporter assay was used to screen Ambion Silencer Select Human Druggable Genome siRNA library (10418 genes, 3 unique siRNAs per gene) using lipid-based reverse transfection.
Briefly, 1 pmol of each siRNA was spotted to a well of a 384-well plate (Corning, Corning, NY) and 20 microL of serum-free DMEM containing […] of Lipofectamine RNAiMax (Life Technologies, Carlsbad, CA) was then added to each well. Transfected cells were maintained at 37 degrees C in 5% CO2 for 72 hours, 20 microL of ONE-Glo Reagent (Promega) was added to wells for luciferase quantification. Raw luminescence reads were normalized to Ambion(R) Silencer(R) Negative Control #2 siRNA, then log10 transformed. A robust statistical measure of median absolute deviation (MAD) to standardize siRNA activities from each screen. Common Seed Analysis was used to help prioritize clean hits as opposed to those appearing to arise from seed based off-target effects. Candidate modulators were defined as the genes having a MAD score greater than 1.0 or less than -1.0.

| Sequence | median seed-adjusted z-score |
| --- | --- |
| GGAGAAUGCAAUCCGCUUATT against SVIL | 0.0852 |
| GGAUAAACCUAUGCAUACATT against CCNF | -0.435 |
| CCUAUUUGGUGUUAACAUATT against DIRAS1 | -0.751 |
| CCGUCAUGCACUUACCUUUTT against ADCY9 | 0.269 |
| GUUUGAGUGUGACACCUGUTT against ZNF71 | -0.0193 |
| CAGAGGAGCUACAAAAGUATT against MX1 | -1.49 (active) |
| GGUACGAAUGAAUACCUUUTT against PTPN4 | -0.447 |
| CAAUCUUCUUGGGAUUAUUTT against TRPC7 | 0.146 |
| CCACGGUGAUAACAGACAUTT against ALDH8A1 | 0.0628 |
| GCCUUUCAGUCAUCGCGCATT against PLXND1 | -0.064 |
| CGAUGGUUGACAAUCCAGATT against NDUFS5 | -1.35 (active) |
| CCUACUUCGGAGUCUAUGATT against SLC25A4 | -0.379 |
| CCAGAGAAAUGAGAUUGGATT against ZNF195 | 0.0753 |
| GGUAGUCUAUCACUUCGAATT against TRIM37 | -0.108 |
| CAUGGUCCAUUAUUCGUGATT against ATP6V1A | -0.0106 |
| GGAUAUCAAUCGAGUACAATT against PIK3R3 | -1.88 (active) |
| GCACUUGUAUAAUCAGACUTT against MRLC2 | -0.492 |
| CAUUCGCCGUUACCUGCCATT against POLR2F | -3.52 (active) |
| GCAUUGUCCGUCUUCAUCATT against GLP1R | 0 |
| GAGUUGAAAAUGACAAUGATT against CLSTN1 | 0.0811 |
| CAAGGACAAAUUUCCCGUUTT against HOXD8 | -0.883 |
| CUCUUAUGUUGGAUAUGUATT against USP14 | 0 |

| Sequence | median seed-adjusted z-score |
| --- | --- |
| GAAGAUUGGUGAUCUAGGATT against WNK3 | -0.466 |
| GGAUAUCCGCCUUCACAGATT against BAG4 | 0.111 |
| UAAACUCGUUAGUCAAUUATT against SLC7A9 | 0.194 |
| GAUCCGUUGGUGCAUGAAATT against ABHD2 | -1.21 (active) |
| CAGCAACCAGAGGAGUAUATT against TCF20 | 0.392 |
| GAUUCUUUUGAAAAAGUGATT against ZNF675 | -0.343 |
| CAAGGGCACAGGCACAAAATT against SBK1 | 0.0587 |
| GAAUAUGGGUUGGCCUAUATT against ZNF655 | -0.156 |
| CUCACAACAAAUUACUUAATT against CYP2C9 | 0.246 |
| GGGUGUAAUUCAUAAGGGUTT against PSMD1 | -1.61 (active) |
| GGCCGAGUGUACUACUUCATT against PIN1 | 0.156 |
| CUCUACACCGUGUACAUCATT against CHRM4 | -0.856 |
| GCGUGACAGUGAUCCUGUATT against SLC27A5 | 0.441 |
| AAAAGAACGAGGAAGUUAUTT against CACNG2 | 0.00759 |
| CGUUCGGAAUAACUGAAAUTT against GNG7 | -0.205 |
| GGAAUGCACCCAGAUCAAATT against TFAP2D | 0 |
| CCGUUGCUCUAUCUUCGUATT against SETBP1 | 0.0232 |
| GAGCAGUUCGAACACCUUATT against RBM4B | -0.251 |
| CCACUGGGCUAAUUCUACATT against ALPPL2 | 0.331 |
| CAGACACCUUCAUACCUUATT against BHMT | 0 |
| CUAUAGCAAGUGAACUAAATT against COG5 | -0.0609 |
| CGCUGACCCUGGAGAUGUATT against CALY | 0.216 |

| Sequence | median seed-adjusted z-score |
| --- | --- |
| GAGACAACAUGAAUGACAATT against CHGB | -1.29 (active) |
| GGGACAUCCUUUCCGGAAATT against NDUFS3 | -0.54 |
| GGCUAACUAUUUUGUCAGATT against ABHD7 | -0.301 |
| CGGUCCAAAUUGAAAGCGATT against STX1B | 0.229 |
| GCAAGGAAGAAAUUUGUGATT against ERCC1 | -0.566 |
| CAGCAGACGUAAAAAUUCATT against MSX2 | -0.406 |
| GGAUUAUGAGUACCGAGAATT against MAP3K14 | -0.0609 |
| AGCAGAAGAAGUUCAAAUATT against P2RX1 | 0.908 |
| GCGUUAUCCUCACCUUCAATT against G6PD | 0.593 |
| CGAACCAUUUCAUCACGUATT against MARS2 | -0.00523 |
| GGAACAGGCUAUCAGAACATT against TTC8 | 0 |
| UCGAGCAACUUAUUCCAUATT against MED30 | -2.06 (active) |
| CAACAGCGAUUUGAUGGAATT against ERO1L | -0.251 |
| GUAAGUCCCUUUAUUCACATT against GFRA4 | -1.59 (active) |
| GGAGCAACAUUAUAGUCAATT against TGS1 | -0.564 |
| CGACAAUCUAACUUCCGUATT against CYTH3 | 0.196 |
| CGUUAUUGUUAGCAACACUTT against ZNF280A | -0.207 |
| CCUCAAGCCUGUAGAAGAATT against SMNDC1 | -1.54 (active) |
| GUAGCUCCGAGGUCUGAUATT against SMARCA4 | 0.223 |
| GCUCUUGGAUUAAAAGGUATT against STAR | 0.478 |
| GUAGCUCAUUUGUAAGGAATT against ZNF578 | -0.808 |
| GAUGAUUACCAGGAACGAATT against CAPRIN1 | 1.36 (active) |

| Sequence | median seed-adjusted z-score |
| --- | --- |
| GAAGUUCGGUCGAACCACATT against CST5 | 0.466 |
| CACUAGAAAUAACAAUGGATT against TMPRSS11D | -0.0643 |
| GAUAAAAACAGUCCUUUCUTT against FXYD3 | 0.254 |
| UCGUGGAGGUGAUCUAUUATT against RAB6C | -1.08 (active) |
| GGAAAGAACUACCUCCUGATT against TREH | 0.396 |
| CAAAUCCUAUAGUAUAACATT against RPS6KC1 | 0.344 |
| GCACGUAAGCUGAACACUATT against PRC1 | -0.0195 |
| CGCAAUAACUGUUUGGUAUTT against EGLN1 | 2.05 (active) |
| GAGUUAACGUAUCAGAACATT against LRRFIP1 | -0.181 |
| GCAUCAAGAUUUUCCGCUUTT against SLC26A2 | -1.25 (active) |
| GAAGAGAACUUCUGCCGUATT against MST1 | -1.47 (active) |
| CCCAUAUUCGGAUCCAGAATT against PTPN6 | -0.515 |
| GACCUUGAAUGUUCAACAUTT against ZNF470 | -1.26 (active) |
| CCGUCACCAUCCUCAUCUATT against PORCN | 0.214 |
| AGAGAGUGGUUUUUCCUCCTT against WWP2 | -0.685 |
| UCACGUAGAGUCAUAUUUATT against HNRPA1P4 | -0.906 |
| GAGCAUUUGUGCGCAAGUUTT against NRP2 | 0.477 |
| CAAACUUAAAGGUCAGAAATT against WHSC1 | 1.17 (active) |
| CCCUGUUAGUAACGGCAAATT against OBFC2B | -0.061 |
| CCACACCAUUAUGACCAUUTT against FUT1 | 0.000845 |
| CAACCACAAUGUUCGUAAATT against GBF1 | -0.162 |
| CAACAACUGCUACCAAGAUTT against SLC6A4 | 1.43 (active) |

| Sequence | median seed-adjusted z-score |
| --- | --- |
| AGCAGAAGAUGGUAGAUGATT against VIL1 | 0.368 |
| AUACGGCUCUAACAGAUUATT against DBI | 0.0661 |
| CCCAAGACGUUCACCGUGATT against NF2 | -0.543 |
| AUGUUUCAAUAGAUCCAGATT against LIMD2 | 0.418 |
| GCAUCGAGCAGGAACAGAATT against ATP2B2 | 1.37 (active) |
| GCCUAUCAGGAUCCCAGCATT against RIN1 | -0.0694 |
| CGGUAAAUGUCACUCGUGATT against PRKG1 | 0 |
| CAACCCAGCCCAUCCCAAATT against PDK2 | -0.481 |
| CGAGGUGACUGGUACAAGATT against NDUFV1 | -0.653 |
| UAAUUGACCUGACCAGUUUTT against SLC30A8 | -0.767 |
| GAAGCGACUGUUUUAGAAATT against EIF4E3 | 0 |
| CAUUAGCAGAUAUACUAUUTT against EEF1E1 | -1.45 (active) |
| CCCUUACCUUAAUCGACGATT against CRB1 | 0 |
| CCAUCAGUACAUAUCCGAATT against ABCA8 | -0.666 |
| CAUUGGAAUUCUUUCAAUATT against APTX | -0.131 |
| AGAUCAAGCUCCUCAACAATT against KRT4 | 0.336 |
| GAAUCCACCUUCGACCUGATT against HMX1 | 1.3 (active) |
| CAUCUUAUCUACAUCUUAUTT against KCNK18 | 0.115 |
| GACUAUUCCUGAUCCUUAUTT against AGBL2 | -0.796 |
| CCCUGGCAGCUAGUAGGUUTT against BATF3 | 0.698 |
